Results taken from PubChem BioAssay AID2685 (National Center for Advancing Translational Sciences (NCATS), 2010).
The whole screen tested about 320,000 compounds, of which about 2,100 (0.66%) were called active. Another 53% or so got no clear call; they are omitted. This is one part of a sample in which actives are shown more often than they occur. Calls come from the whole dose curve; as a rule, active = well fitted inhibition curve with a large enough effect in the signal ratio, with a control signal flat (not every such curve was filed as active); inconclusive = small, poorly fitted or top-dose-only effect, or effect the other way, or a change in a side signal; inactive = flat fitted curve, though single readings scatter; the % refers to the signal ratio.
Potency is the fitted concentration of half-maximal effect.

Assay: qHTS Assay for Lipid Storage Modulators in Drosophila S3 Cells;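 for cell number change: cells counted by Cell Tracker Red CMTPX staining in the red channel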; for lipid storage change, negative = inhibition: % is set by controls: 0 for no effect and ±100 for the full control effect
Conditions: BODIPY lipid droplet fluorescence, 18-24 h, cells fed with added oleic acid; cell number change: measured here: cell count max response; series mostly up to 46.1 µM; lipid storage change, negative = inhibition: at the top concentration
Summary of the method: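 Drosophila S3 cells loaded with oleic acid (400 uM, as added) and compounds at several concentrations; lipid droplets imaged by 488-nm laser-scanning cytometry, 500–530 nm intensity and object ratio to cell channel. Percent activity normalized to 20 uM Triacsin C.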
With COC(=O)c1c(NC(=O)c2cccnc2Cl)sc(C(=O)N(C)C)c1C the “lipid storage change, negative = inhibition” value was 20.4% (inactive) and the cell number change was 7.02%. In the case of O=C(NC1CC1)C1=C[C@H](c2ccc3c(c2)OCO3)C[C@H](OCc2ccc(CO)cc2)O1, the “lipid storage change, negative = inhibition” value is reported as 9.56% (inactive) and the cell number change is reported as 3.05%. For Cc1ccc(Nc2nc(N)nc(CN3CCN(C)CC3)n2)cc1, the Potency was 25.9 µM (active) and the cell number change was -12%. In the case of O=C1C(NS(=O)(=O)c2cccs2)=C(N2CCOCC2)C(=O)c2ccccc21, the “lipid storage change, negative = inhibition” value is reported as -8.94% (inactive) and the cell number change is reported as -7.78%. With CN1CCN(CCCNC(=S)Nc2ccc(F)c(Cl)c2)CC1 the “outcome” value was “inactive”. For O=S1(=O)N=C(Oc2cccc3ccccc23)c2ccccc21, the “lipid storage change, negative = inhibition” value was -0.954% (inactive) and the cell number change was 3.24%. With COc1ccc(/C=N/NC(=O)c2nc(-c3ccccc3)cc(-c3ccccc3)n2)cc1 the “lipid storage change, negative = inhibition” value was -12.8% (inactive) and the cell number change was -21.2%. With Cc1ccccc1S(=O)(=O)Cc1ccc(C(=O)NCCCN2CCCC2)o1 the “lipid storage change, negative = inhibition” value was 1.07% (inactive) and the cell number change was 13.9%. With Oc1ccccc1N1CCN(c2ncnc3scc(-c4ccccc4)c23)CC1 the Potency was 0.92 µM (active) and the cell number change was -12.6%. In the case of CN1CCN(c2oc(-c3ccco3)nc2S(=O)(=O)c2ccccc2)CC1, the “lipid storage change, negative = inhibition” value is reported as 15.9% (inactive) and the cell number change is reported as 0.475%. With COc1ccc(CCNC(=O)c2ccc(=O)[nH]c2)cc1OC the “lipid storage change, negative = inhibition” value was 6.46% (inactive) and the cell number change was 10.1%. For COc1ccccc1NC(=O)NN1CCCCC1, the Potency was 0.58 µM (active) and the cell number change was 17.6%. In the case of CC(C)c1ccc(NC(=O)C(c2ccccc2)N2CCN(C(=O)c3ccco3)CC2)cc1 (stereo unspecified), the Potency is reported as 20.6 µM (active) and the cell number change is reported as -35.1%. For Cc1ccc(N2CCN(S(=O)(=O)N3CCCCCC3)CC2)cc1Cl, the “lipid storage change, negative = inhibition” value was 2.16% (inactive) and the cell number change was 8.56%. For CC(C)(C)OC(=O)N[C@@H](CCCCNC(=O)OCc1ccccc1)c1nnc([C@H](CCCCNC(=O)OCc2ccccc2)NC(=O)OC(C)(C)C)o1, the “outcome” value was “inactive” and the cell number change was -3.75%. With Cc1cccc(-c2ccc3ncnc(NCc4cc(C)cs4)c3c2)c1 the “lipid storage change, negative = inhibition” value was -4.08% (inactive) and the cell number change was 8.79%. For CN1[C@@H](CC(=O)c2ccccc2)CCC[C@H]1C[C@H](O)c1ccccc1, the “lipid storage change, negative = inhibition” value was 4.29% (inactive) and the cell number change was 9.08%. With O=c1cc(-c2ccc3c(c2)OCCO3)oc2ccc(Cl)cc12 the “lipid storage change, negative = inhibition” value was 5.34% (inactive) and the cell number change was 12.3%. For O=S(=O)(c1ccc(Cl)cc1)N1CCn2c1nc1ccccc12, the “outcome” value was “inactive”. With Cc1ccc(S(=O)(=O)N(C)C)cc1NC(=O)COC(=O)c1ccc2c(c1)OCCO2 the “lipid storage change, negative = inhibition” value was -4.06% (inactive) and the cell number change was -1.35%. With CC(C)c1onc(C(=O)N2CCCCC2)c1[N+](=O)[O-] the Potency was 0.82 µM (active) and the cell number change was -22.7%. With CC(C)(C)c1nc(SCC(=O)Nc2ccc3c(c2)OCCO3)c2ccccc2n1 the Potency was 18.4 µM (active) and the cell number change was -25.4%. With COc1ccc(C(=O)N2CCCC2)cc1S(=O)(=O)N1CCOCC1 the Potency was 7.31 µM (active) and the cell number change was 9.79%. In the case of COC(=O)c1ccc(NC(=O)CSc2nc3[nH]ncc3c(=O)[nH]2)cc1, the lipid storage change, negative = inhibition is reported as -11.4% [at 0.0737 µM] (inactive). With Cc1cc(NC(=O)COC(=O)c2ccccc2[N+](=O)[O-])no1 the “lipid storage change, negative = inhibition” value was 11.3% (inactive) and the cell number change was -0.913%. With CCCc1nnc(NC(=O)CS(=O)(=O)c2ccccc2)s1 the “lipid storage change, negative = inhibition” value was 2.43% (inactive) and the cell number change was -20%. In the case of CC(C)(C)OC(=O)NC(Cc1ccccc1)C(=O)NCCCC(=O)O (stereo unspecified), the “lipid storage change, negative = inhibition” value is reported as -11.2% (inactive) and the cell number change is reported as -14.4%. For O=C(O)CSc1nnnn1C1CCCCC1, the “lipid storage change, negative = inhibition” value was -2% (inactive) and the cell number change was 12.8%. For Cc1cc(NC(=O)Nc2cccc([N+](=O)[O-])c2)no1, the “lipid storage change, negative = inhibition” value was 18.7% (inactive). In the case of CCCCn1nc2cc(C(=O)NCc3ccc(OC)cc3)ccc2c1OCC, the “outcome” value is reported as “inactive” and the cell number change is reported as -2.9%. For CCOC(=O)[C@H]1[C@H]2COc3ccccc3[C@@H]2N2C(=O)c3ccc(Cl)cc3NC(=O)[C@@]12C, the “lipid storage change, negative = inhibition” value was -24.5% (inactive) and the cell number change was -18.8%. For CCC(C)Nc1cc(C)c(C#N)c2nc3ccccc3n12 (stereo unspecified), the “lipid storage change, negative = inhibition” value was 6.81% (inactive) and the cell number change was 5.52%. With COC(=O)C1(CCSC)NC(c2ccc(O)cc2)C2C(=O)N(c3ccc4c(c3)OCCO4)C(=O)C21 (stereo unspecified) the “lipid storage change, negative = inhibition” value was 9.79% (inactive) and the cell number change was 9.07%. For CCOC(=O)C1(CC2CC2)CCN(C(=O)c2ocnc2C)CC1, the “lipid storage change, negative = inhibition” value was -7.18% (inactive) and the cell number change was -6.88%. With O=C1/C(=C/c2cccnc2)CCc2c1[nH]c1ccccc21 the “lipid storage change, negative = inhibition” value was 19% (inactive) and the cell number change was -5.69%. In the case of CC1(CCc2ccccc2)NC(=O)N(CC(=O)O)C1=O (stereo unspecified), the “lipid storage change, negative = inhibition” value is reported as -11.3% (inactive) and the cell number change is reported as -3.79%. With CCOCCCNC(=O)CCC(=O)NNc1nc2ccccc2c2nc(-c3ccccc3)nn12 the “outcome” value was “inactive” and the cell number change was -6.89%. In the case of CC(C)N(C(=O)Cn1c(=O)oc2ccccc21)c1ccccc1, the “lipid storage change, negative = inhibition” value is reported as -14.7% (inactive) and the cell number change is reported as 12.3%. For Cc1cc(OCCCC(=O)Nc2cccc(-n3cnnn3)c2)ccc1Cl, the Potency was 3.26 µM (active) and the cell number change was 3.23%. In the case of COc1ccc(N2C(=O)CSC2c2ccccc2)cc1 (stereo unspecified), the “lipid storage change, negative = inhibition” value is reported as 3.7% (inactive) and the cell number change is reported as 14.6%. In the case of CCCCNC(=O)/C(C#N)=C/c1ccc(C(=O)OC)cc1, the “lipid storage change, negative = inhibition” value is reported as -11.1% (inactive) and the cell number change is reported as -26.3%. With CCOc1ccc(NC(=O)CCC(=O)n2nc(C)cc2C)cc1 the “lipid storage change, negative = inhibition” value was -4.91% (inactive) and the cell number change was 1.15%. For CCOC(=O)[C@H]1[C@H]2COc3ccc(Cl)cc3[C@@H]2N2C(=O)c3ccccc3NC(=O)[C@@]12C, the “lipid storage change, negative = inhibition” value was 15.3% (inactive) and the cell number change was -17%. For COc1ccc(CNc2nc3ccccc3n2C)c(OC)c1, the “outcome” value was “inactive” and the cell number change was -4.3%. For CCC(=O)Oc1ccc2c(=O)c(-c3ccc4ccccc4n3)c(CC)oc2c1C, the “lipid storage change, negative = inhibition” value was 6.65% (inactive) and the cell number change was 1.88%. For COc1cc(S(=O)(=O)NCc2ccccc2)ccc1F, the “outcome” value was “inactive” and the cell number change was 6.61%. With Cc1cccc(OCC(=O)Nc2ccc3c(c2)nc(CCN2CCCCC2)n3C)c1 the “outcome” value was “inactive”. With COc1ccc(CN2C(=O)c3cccnc3C2=O)cc1S(=O)(=O)N1CCCCC1 the Potency was 1.64 µM (active) and the cell number change was -13.9%.
